# Experimental data taken from article PMC5700166.
# Residue numbers refer to the chain shown, from its start.
# Assays:
# Test in all cases: protein-binding microarray (PBM); PBM: ~300 nM protein, 6 mM HEPES pH 7.8, 80 mM KCl, 0.5 mM EDTA, 0.5 mM EGTA, 6% glycerol, 35 ng/ul poly-dIdC, 1% milk, 1 h, room temperature; Ap Aiptasia and Nv Nematostella (sea anemones) / Co Capsaspora / Aq Amphimedon (sponge) / Dm Drosophila / Hu human; RHD is the Rel homology domain; high values mean tight binding
# Settings in all cases: dsDNA, one strand shown
# GST-Ap-NF-kB RHD = target: T1, GST-Ap-NF-kB RHD (Exaiptasia pallida (Aiptasia), UniProt A0A913YAJ5 2-422)
# T1 sequence: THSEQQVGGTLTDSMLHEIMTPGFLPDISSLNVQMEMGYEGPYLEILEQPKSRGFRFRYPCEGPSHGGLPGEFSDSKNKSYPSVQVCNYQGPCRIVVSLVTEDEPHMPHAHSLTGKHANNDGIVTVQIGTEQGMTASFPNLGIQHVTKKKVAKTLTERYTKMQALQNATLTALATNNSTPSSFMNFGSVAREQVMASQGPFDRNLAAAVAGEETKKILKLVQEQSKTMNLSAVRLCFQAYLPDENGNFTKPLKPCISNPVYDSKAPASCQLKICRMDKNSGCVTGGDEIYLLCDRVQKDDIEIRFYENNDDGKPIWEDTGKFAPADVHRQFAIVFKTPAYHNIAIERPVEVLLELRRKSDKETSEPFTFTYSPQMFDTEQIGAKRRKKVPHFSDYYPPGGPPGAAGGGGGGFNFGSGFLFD
# [1] = target: T2, GST-Nv-NF-kB (Cys allele) (Nematostella vectensis, UniProt E5G601 2-411)
# T2 sequence: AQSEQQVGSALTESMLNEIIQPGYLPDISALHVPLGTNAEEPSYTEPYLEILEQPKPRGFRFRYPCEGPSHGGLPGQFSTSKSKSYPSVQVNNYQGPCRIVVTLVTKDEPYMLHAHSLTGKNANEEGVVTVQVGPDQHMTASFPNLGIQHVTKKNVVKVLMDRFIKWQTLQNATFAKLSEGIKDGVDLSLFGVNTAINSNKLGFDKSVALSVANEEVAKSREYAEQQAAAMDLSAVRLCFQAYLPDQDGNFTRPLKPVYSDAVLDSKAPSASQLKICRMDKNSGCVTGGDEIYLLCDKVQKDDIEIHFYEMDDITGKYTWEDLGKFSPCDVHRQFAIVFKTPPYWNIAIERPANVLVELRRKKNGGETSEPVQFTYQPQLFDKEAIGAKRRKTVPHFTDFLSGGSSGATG
# [2] = target: T3, GST-Nv-NF-kB (Ser allele) (Nematostella vectensis, UniProt A7UNT2 2-411)
# T3 sequence: T2 sequence with Q21R, C66S, S207N, E215Q, V217A, E225K, A268E, D399E
# GST-Co-NF-kB = target: T4, GST-Co-NF-kB (Capsaspora owczarzaki, UniProt F1ARL5 200-546)
# T4 sequence: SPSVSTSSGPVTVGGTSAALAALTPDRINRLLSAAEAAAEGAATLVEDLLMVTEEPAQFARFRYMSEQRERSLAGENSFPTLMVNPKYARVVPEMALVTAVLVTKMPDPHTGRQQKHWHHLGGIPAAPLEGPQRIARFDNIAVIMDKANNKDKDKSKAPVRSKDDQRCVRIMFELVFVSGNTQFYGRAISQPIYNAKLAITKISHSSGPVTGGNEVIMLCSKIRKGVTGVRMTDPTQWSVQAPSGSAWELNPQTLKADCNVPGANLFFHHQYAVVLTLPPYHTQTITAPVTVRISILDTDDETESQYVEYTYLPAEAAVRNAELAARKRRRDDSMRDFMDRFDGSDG
# GST-Dm-Relish = target: T5, GST-Dm-Relish (Drosophila melanogaster, UniProt Q94527 99-473)
# T5 sequence: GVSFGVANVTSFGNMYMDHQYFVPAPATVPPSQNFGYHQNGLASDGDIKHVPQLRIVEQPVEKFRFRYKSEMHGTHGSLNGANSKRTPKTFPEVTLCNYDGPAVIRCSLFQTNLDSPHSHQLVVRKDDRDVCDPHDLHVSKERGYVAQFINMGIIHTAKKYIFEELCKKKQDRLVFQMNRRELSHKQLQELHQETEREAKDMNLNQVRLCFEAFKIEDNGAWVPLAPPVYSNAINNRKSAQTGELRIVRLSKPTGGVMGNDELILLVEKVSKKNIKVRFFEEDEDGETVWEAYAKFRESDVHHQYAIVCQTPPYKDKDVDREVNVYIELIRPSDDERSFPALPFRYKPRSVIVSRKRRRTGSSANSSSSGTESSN
# GST-Aq-NF-kB = target: T6, GST-Aq-NF-kB (Amphimedon queenslandica, UniProt A9Y5G7 2-389)
# T6 sequence: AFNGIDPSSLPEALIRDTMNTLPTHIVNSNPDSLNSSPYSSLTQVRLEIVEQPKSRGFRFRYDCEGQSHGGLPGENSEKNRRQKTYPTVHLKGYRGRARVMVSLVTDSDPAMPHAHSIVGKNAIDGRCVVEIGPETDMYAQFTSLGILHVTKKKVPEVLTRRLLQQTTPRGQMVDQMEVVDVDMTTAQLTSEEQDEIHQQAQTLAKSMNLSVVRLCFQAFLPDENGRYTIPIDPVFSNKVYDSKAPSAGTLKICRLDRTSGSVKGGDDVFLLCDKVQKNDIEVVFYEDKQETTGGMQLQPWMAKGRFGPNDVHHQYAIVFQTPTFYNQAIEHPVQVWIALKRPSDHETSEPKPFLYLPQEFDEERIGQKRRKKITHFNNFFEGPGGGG
# GST-Hu-p50 = GST-Hu-p50 (Homo sapiens, UniProt P19838 7-356)
# GST-Hu-p50, sequence (P19838 7-356): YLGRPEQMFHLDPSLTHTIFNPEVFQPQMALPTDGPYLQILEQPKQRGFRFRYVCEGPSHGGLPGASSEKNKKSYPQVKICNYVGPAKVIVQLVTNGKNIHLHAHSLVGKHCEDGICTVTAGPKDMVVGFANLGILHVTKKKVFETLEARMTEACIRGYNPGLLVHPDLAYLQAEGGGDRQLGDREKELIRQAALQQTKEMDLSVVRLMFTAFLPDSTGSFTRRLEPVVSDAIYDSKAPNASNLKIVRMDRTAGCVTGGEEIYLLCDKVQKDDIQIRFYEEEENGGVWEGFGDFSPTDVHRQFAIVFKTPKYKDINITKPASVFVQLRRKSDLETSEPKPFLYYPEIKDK
Sequence,binding signal (GST-Ap-NF-kB RHD) [z-score],binding signal [1] [z-score],binding signal [2] [z-score],binding signal (GST-Co-NF-kB) [z-score],binding signal (GST-Dm-Relish) [z-score],binding signal (GST-Aq-NF-kB) [z-score],binding signal (GST-Hu-p50) [z-score]
CCGATTAACATCACCGTTTCCCCTGATGTTAATCGGGTCTTGATTCGCTTGACGCTGCTG,6.05,6.66,9.86,7.95,2.77,4.66,5.1
CCGATTAACATCACGGGAGTCCCTGATGTTAATCGGGTCTTGATTCGCTTGACGCTGCTG,5.38,3.94,4.12,1.57,8.97,5.18,3.45
CCGATTAACATCAAGATTTCCCATGATGTTAATCGGGTCTTGATTCGCTTGACGCTGCTG,2.43,4.42,4.61,4.11,2.29,3.35,3.33
CCGATTAACATCAAGAACCCCCTTGATGTTAATCGGGTCTTGATTCGCTTGACGCTGCTG,7.4,6.12,7.11,1.5,8.56,6.48,6.86
CCGATTAACATCAGGGGATTGGATGATGTTAATCGGGTCTTGATTCGCTTGACGCTGCTG,4.77,4.99,6.52,2.06,2.73,3.69,4.98
CCGATTAACATCACAATTCCCCCTGATGTTAATCGGGTCTTGATTCGCTTGACGCTGCTG,7.95,8.27,9.39,8.14,5.44,6.33,7
CCGATTAACATCAAAAACTTCCCTGATGTTAATCGGGTCTTGATTCGCTTGACGCTGCTG,5.3,5.84,6.81,3.89,5.16,6.27,4.68
CCGATTAACATCACCTTTCCCCCTGATGTTAATCGGGTCTTGATTCGCTTGACGCTGCTG,6.53,6.31,7.29,9.42,2.89,4.77,5.65
CCGATTAACATCAGGGAATAACCTGATGTTAATCGGGTCTTGATTCGCTTGACGCTGCTG,4.4,6.79,6.75,2.13,8.23,7.2,5.21
CCGATTAACATCAAAATTTCCCCTGATGTTAATCGGGTCTTGATTCGCTTGACGCTGCTG,10.2,11.6,14.6,10.6,8.41,8.46,7.8
CCGATTAACATCAAAAATTCCCGTGATGTTAATCGGGTCTTGATTCGCTTGACGCTGCTG,5.97,8.78,8.06,6.08,7.67,7.49,5.55
CCGATTAACATCAAGTTCCCCCCTGATGTTAATCGGGTCTTGATTCGCTTGACGCTGCTG,7.37,6.39,7.26,10.1,6.95,6.03,6.13
